KB-V1 cytotox = kills drug-selected multidrug resistant KB-V1 cells. Potency, µM (titrated, usually from 46.1 µM), hits mostly cytotoxic. KB-V1 MDR cells viability, CellTiter-Glo, 72 h. actives 3.4% (n = 400,000); note: % is set by controls: 0 for no effect and ±100 for the full control effect; nearly all actives have a fitted effect of over 60% in size
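Cytotoxicity toward P-gp-expressing KB-V1 cells was determined as loss of CellTiter-Glo luminescence after 72 h at 37 degrees C. Compounds were tested in quantitative HTS format across a concentration range, with curves fitted to normalized data.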
KB-3-1 cytotox = KB-3-1 parental cell cytotoxicity; KB-3-1 viability, CellTiter-Glo ATP luminescence, 72 h; Potency, µM (highest dose often 46.1 µM), hits mostly cytotoxic; actives 1.4% (n = 400,000); AID 1347075; note: % is set by controls: 0 for no effect and ±100 for the full control effect; nearly all actives have a fitted effect of over 60% in size
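Luminescent ATP read-out (CellTiter-Glo) measures survival of drug-naive KB-3-1 cells after 72 h compound exposure at 37 °C. Titration series was screened from lowest to highest concentration, with DMSO vehicle plates as background controls.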
HT1080 IDH1KD tx = kills HT-1080 cells with IDH1 knockdown; HT-1080 IDH1 knockdown viability, ATP luminescence, 48 h; Potency, µM (series often up to 46.1 µM), inactives show at the highest dose activity, negative = toxicity, usual class: cytotoxic; actives 2% (n = 360,000); AID 686971;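 note: 0% = DMSO wells and -100% = cell-free medium wells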
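Knockdown cells (IDH1KD HT-1080) received compounds 2 h after plating at 750 cells/well and were kept 48 h at 37 °C in 5% FBS RPMI. A CellTiter-Glo luminescence read gave % activity for curve fitting.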
MCF10A rereplic = DNA re-replication induction in MCF 10a cells; MCF 10A DNA re-replication, Hoechst nuclear intensity, 48 h; Potency, µM (doses to about 46.1 µM), without a hit: at the top dose activity, positive = re-replication, actives largely listed as activators; actives 2.9% (n = 350,000); AID 624296; note: % of control where 0% means no effect; nearly all actives have a fitted effect of over 50% in size
HT1080NT lethal = kills 2HG-producing HT-1080-NT fibrosarcoma cells. actives 1.6% (n = 360,000). Potency, µM (titrated, usually from 46.1 µM), inactives show at the highest dose activity, negative = less viability, most hits filed as cytotoxic. HT-1080-NT fibrosarcoma viability, CellTiter-Glo ATP luminescence, 48 h. AID 686970;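 note: NT is the 2HG producing partner of a matched IDH1 knockdown line; 0% = DMSO-treated cells and -100% = media-only wells without cells; nearly all actives have a fitted effect of over 55% in size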
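750 cells/well, RPMI + 5% FBS; 2 h settle, compound pin-transfer, 48 h at 37 degrees C. CellTiter-Glo 10 min RT, luminescence. Normalized to DMSO and media-only wells.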
SW480 rereplic = DNA re-replication induction in SW480 cells. SW480 DNA re-replication, Hoechst DNA content imaging, 48 h. AID 624297. Potency, µM (doses to about 46.1 µM), for the others: top-dose re-replication activation, hits mostly activators. actives 1.8% (n = 340,000); note: % of control where 0% means no effect; nearly all actives have a fitted effect of over 55% in size
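Compounds, transferred as 23 nL by pin tool, were incubated with cells for 48 hr; DNA content per nucleus was then quantified by Hoechst staining and fluorescence plate imaging.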
The depositor's hits bear a star. Shown are actives, neighbours in structure and some others; about 8% of the full set was active somewhere. Calls come from the whole dose curve; as a rule, active = well fitted curve in the direction sought with a large enough effect; inconclusive = small, poorly fitted or top-dose-only effect, or another doubt; inactive = no such curve, though single readings can be large; an effect the other way counts as inactive or inconclusive. Potency is the fitted concentration of half-maximal effect.

`Cc1cccc(Cn2nnc(C(=O)Nc3cc(C)ccc3C)c2N)c1` gave KB-V1 cytotox inconclusive and KB-3-1 cytotox inactive.
COc1ccc(-c2[nH]c(-c3ccc(C)cc3)nc2SCC(=O)Nc2nccs2)cc1 was read as KB-V1 cytotox 23.1µM*, KB-3-1 cytotox inconclusive, HT1080 IDH1KD tx inconclusive, MCF10A rereplic inconclusive and HT1080NT lethal inconclusive.
For Cc1cccc2sc(NNC(=O)c3ccc(S(=O)(=O)N4CC(C)CC(C)C4)cc3)nc12 (stereo not given) the results were KB-V1 cytotox inactive, KB-3-1 cytotox inconclusive, HT1080 IDH1KD tx 16.4µM*, MCF10A rereplic inconclusive, HT1080NT lethal inconclusive and SW480 rereplic 9.2µM*.
Screening CCOC(=O)c1[nH]c(C)c(C(=O)OC)c1C returned KB-V1 cytotox inactive, KB-3-1 cytotox inactive, HT1080 IDH1KD tx 15.2%, MCF10A rereplic 11.5%, HT1080NT lethal 5.8% and SW480 rereplic -4.4%.
CCCc1nnc(NC(=O)c2nc(S(=O)(=O)Cc3ccc(C)cc3)ncc2Cl)s1 was read as KB-V1 cytotox inactive, KB-3-1 cytotox inconclusive, HT1080 IDH1KD tx inconclusive, MCF10A rereplic 3.66µM*, HT1080NT lethal -23.5% and SW480 rereplic 8.2µM*.
`CCc1sc2nc(SCC(=O)Nc3cc(C)on3)n(-c3cccc(OC)c3)c(=O)c2c1C` gave KB-V1 cytotox 1.64µM*, KB-3-1 cytotox inactive, HT1080 IDH1KD tx -23.2%, MCF10A rereplic inconclusive, HT1080NT lethal -24.1% and SW480 rereplic 15.3%.
`CCc1ccc2nc(NC(=O)c3cc(C)on3)sc2c1` gave KB-V1 cytotox 8.2µM*, KB-3-1 cytotox 7.31µM*, HT1080 IDH1KD tx 6.51µM*, MCF10A rereplic 6.51µM*, HT1080NT lethal 9.2µM* and SW480 rereplic 6.51µM*.
For Cc1ccc(NC(=O)CSc2nn(-c3ccccc3)c(=S)s2)cc1S(=O)(=O)N(C)C the results were KB-V1 cytotox 6.51µM*, KB-3-1 cytotox inconclusive, HT1080 IDH1KD tx inconclusive, MCF10A rereplic 15.5%, HT1080NT lethal -15.1% and SW480 rereplic -3.5%.
`CCNC(=S)Nc1cccc(S(=O)(=O)Nc2ccccc2OC)c1` gave KB-V1 cytotox inactive, KB-3-1 cytotox inactive, HT1080 IDH1KD tx -7.2%, MCF10A rereplic 6.0%, HT1080NT lethal -11.9% and SW480 rereplic 3.6%.
`COCCCNC(=S)N(CCO)Cc1cc2cc3c(cc2[nH]c1=O)OCCO3` gave KB-V1 cytotox inactive, KB-3-1 cytotox inconclusive, HT1080 IDH1KD tx -3.5%, MCF10A rereplic 0.651µM*, HT1080NT lethal 0.6% and SW480 rereplic -69.4%.
CCOc1cc2c3c(c1)C1(Nc4ccccc4S1)C(=O)N3C(C)(C)CC2C (stereo not given) was read as KB-V1 cytotox inactive, KB-3-1 cytotox inactive, HT1080 IDH1KD tx inconclusive, MCF10A rereplic 20.6µM*, HT1080NT lethal inconclusive and SW480 rereplic inconclusive.
For O=C(c1ccccc1Cl)N1c2ncnn2C2(CCCCC2)[C@@H]2CCCC[C@@H]21 the results were KB-V1 cytotox inactive and KB-3-1 cytotox inactive.
Screening CCOC(=O)Nc1ccc2c(c1)N(C(=O)CN(CC)CC)c1ccccc1C=C2 returned KB-V1 cytotox inconclusive, KB-3-1 cytotox inactive, HT1080 IDH1KD tx -8.8%, MCF10A rereplic 11.6µM*, HT1080NT lethal 0.0% and SW480 rereplic 3.1%.
`Cc1ccc(NC(=O)CC2Nc3cc(C)c(C)cc3NC2=O)c(C)c1` (stereo not given) gave KB-V1 cytotox inconclusive and KB-3-1 cytotox inactive.
CN(C)c1cc[n+](CC[n+]2ccc(N(C)C)cc2)cc1 was read as KB-V1 cytotox inactive, KB-3-1 cytotox inactive, HT1080 IDH1KD tx -1.8%, MCF10A rereplic -11.5%, HT1080NT lethal -0.5% and SW480 rereplic -13.1%.
`COc1ccc(-c2nc(SCC(=O)Nc3nccs3)c(-c3ccc(Cl)cc3)[nH]2)cc1` gave KB-V1 cytotox inconclusive, KB-3-1 cytotox inconclusive, HT1080 IDH1KD tx inconclusive, MCF10A rereplic 14.6%, HT1080NT lethal inconclusive and SW480 rereplic 11.5%.
Screening Cc1ccsc1/C=N/Nc1nc2ccccc2s1 returned KB-V1 cytotox inactive, KB-3-1 cytotox inactive, HT1080 IDH1KD tx -26.3%, MCF10A rereplic 0.0%, HT1080NT lethal inconclusive and SW480 rereplic -3.2%.
For O=C(Nc1cc(Cl)cc2c1-c1ccc(Cl)cc1C2O)C(Cl)Cl (stereo not given) the results were KB-V1 cytotox 18.4µM*, KB-3-1 cytotox inconclusive, HT1080 IDH1KD tx -25.8%, MCF10A rereplic inconclusive, HT1080NT lethal -12.0% and SW480 rereplic inconclusive.
Screening CC(=O)c1cccc(OCc2cc(C(=O)N(C)Cc3nccs3)no2)c1 returned KB-V1 cytotox inactive, KB-3-1 cytotox inactive, HT1080 IDH1KD tx 2.2% and HT1080NT lethal 9.9%.
Cc1cc(Oc2ccc3ccccc3c2)nc(SCC(=O)c2ccccc2)n1 was read as KB-V1 cytotox 16.4µM*, KB-3-1 cytotox 18.4µM*, HT1080 IDH1KD tx -17.9%, MCF10A rereplic inconclusive, HT1080NT lethal 2.7% and SW480 rereplic inconclusive.
`NCCN1CCN(CC(=O)N2c3ccccc3C(=O)Nc3cccnc32)CC1` gave KB-V1 cytotox inactive, KB-3-1 cytotox inactive, MCF10A rereplic 4.1% and SW480 rereplic -2.6%.
For COc1ccc(N(C(=O)Cn2cnc3ccccc32)C(C(=O)NC2CCCCC2)c2ccccc2)cc1 (stereo not given) the results were KB-V1 cytotox inactive, KB-3-1 cytotox inactive, HT1080 IDH1KD tx -29.2%, MCF10A rereplic inconclusive, HT1080NT lethal inconclusive and SW480 rereplic 23.1µM*.
`O=C(N/N=C/C=C/c1ccccc1[N+](=O)[O-])c1ccncc1` gave KB-V1 cytotox inconclusive, KB-3-1 cytotox inactive, HT1080 IDH1KD tx -12.9%, MCF10A rereplic -2.5%, HT1080NT lethal -2.6% and SW480 rereplic 0.8%.
For COc1cccc(CN(C)CC(=O)Nc2cc3oc4ccccc4c3cc2OC)c1 the results were KB-V1 cytotox inconclusive, KB-3-1 cytotox inconclusive, HT1080 IDH1KD tx 1.7%, MCF10A rereplic 2.0%, HT1080NT lethal 9.7% and SW480 rereplic 6.6%.

Screening data as filed in PubChem.
